This note sets out measurements from ChEMBL document CHEMBL4296183, “CO-ADD screening of NIH NCI Natural Product Set III” (2020).

For assay [1], the system named is Staphylococcus aureus. Put plainly: Antibacterial activity against Staphylococcus aureus MRSA ATCC 43300 (CO-ADD:GP_020); MIC in CAMBH media using NBS plates, by Resazurin F(560/590). Type of assay: functional. As to conditions: Concentration 20 uM, ASSAY_TEST Inhibition of Bacterial Growth, detection method Resazurin, Fluorescence (ex560/em590), MEDIA CAMHB, plate type 384well, CORNING #3640, time 18 hr.

In assay [2] the test system is Acinetobacter baumannii. The assay can be described thus: Antibacterial activity against Acinetobacter baumannii ATCC 19606 (CO-ADD:GN_034); MIC in CAMBH media using NBS plates, by Resazurin F(560/590). Type of assay: functional. As to conditions: Concentration 20 uM, ASSAY_TEST Inhibition of Bacterial Growth, detection method Resazurin, Fluorescence (ex560/em590), MEDIA CAMHB, plate type 384well, CORNING #3640, time 18 hr. On the technique in general: Alamar Blue is a resazurin reagent that responds to reducing activity.

Assay [3] relates to Escherichia coli. The assay can be described thus: Antibacterial activity against Escherichia coli ATCC 25922 (CO-ADD:GN_001); MIC in CAMBH media using NBS plates, by Resazurin F(560/590). As to conditions: Concentration 20 uM, ASSAY_TEST Inhibition of Bacterial Growth, detection method Resazurin, Fluorescence (ex560/em590), MEDIA CAMHB, plate type 384well, CORNING #3640, time 18 hr. Type of assay: functional.

Assay [4] deals with Klebsiella pneumoniae. Particulars: Concentration 20 uM; ASSAY_TEST Inhibition of Bacterial Growth; detection method Absorption (OD600); MEDIA CAMHB; plate type 384well; NBS; CORNING #3640; time 18 hr.
The test system of assay [5] is Candida albicans. Particulars: 20 µM.
Assay [6] concerns Cryptococcus neoformans. As to conditions: Concentration 20 uM; ASSAY_TEST Inhibition of Fungal Growth; detection method Resazurin; Absorption (OD600-OD570); plate type 384well; NBS; CORNING #3640.

For some assays here: Entries with a potency or affinity are not part of this list.

In general, Inhibition refers to the relative decrease from the control value, in per cent. As to `C[C@@H]1C(=O)C[C@H]2C(C)(C)CCC[C@]2(C)[C@@]1(O)CCc1ccoc1`, the Inhibition in assay [1] was -11.22%; in assay [2], -8.38%; in assay [3], 1.88%; in assay [4] it was -12.83%; in assay [5], 5.12%; in assay [6], -4.02%.

Consider `CCCCCC[C@H]([C@H](C)O)n1cnc2c(N)ncnc21.Cl`, for which the Inhibition was 18.32% in assay [1]; -17.98% in assay [2]; 7.31% in assay [3]; -3.55% in assay [4]; -0.37% in assay [5]; -9.44% in assay [6].

`CN1CCc2cc3c(cc2C(=O)Cc2ccc4c(c2C1)OCO4)OCO3.Cl` [PROTOPINE HYDROCHLORIDE]: the Inhibition in assay [1] is 14.82%; in assay [2], -4.7%; in assay [3], 3%; in assay [4], 4.34%; in assay [5], -1.7%; in assay [6], -6.39%.

Consider `COc1cc([C@@H]2c3cc4c(cc3[C@@H](OC3OC5CO[C@@H](c6cccs6)OC5C(O)C3O)[C@H]3COC(=O)[C@H]23)OCO4)cc(OC)c1O` (some centres undefined), for which the Inhibition in assay [1] was 7.05%; in assay [2], -1.54%; in assay [3], 1.68%; in assay [4], -0.01%; in assay [5], 0.54%; in assay [6] it was -9.1%.

Regarding `CCCCCc1cc(O)cc2c1Oc1cc(O)cc(C(=O)CCCC)c1C(=O)O2`, the Inhibition in assay [1] was 23.6%; in assay [2] it was -18.85%; in assay [3], 9.72%; in assay [4], -6.31%; in assay [5], 2.52%; in assay [6], -14.32%.

Consider `CC(=O)O.COc1ccc2c(=O)oc3c(OC)cc(CCN(C)C)c4c(=O)oc1c2c34`, for which the Inhibition in assay [1] is 18.21%; in assay [2], -7.25%; in assay [3], 6.5%; in assay [4], 15.37%; in assay [5] it was -2.47%; in assay [6], -6.47%.

On to `COc1ccc2c(c1)O[C@H]1c3ccc(O)cc3OC[C@@H]21`, for which the Inhibition was 7.33% in assay [1]; -10.59% in assay [2]; 8.35% in assay [3]; -2.42% in assay [4]; 12.9% in assay [5]; -18.12% in assay [6].

With `COC1/C=C\C=C(/C)C(=O)NC2=CC(=O)C(N)=C(CC(C)CC(OC)C(O)C(C)/C=C(\C)C1OC(N)=O)C2=O` (centres undefined), the Inhibition in assay [1] was 2.59%; in assay [2], -32.33%; in assay [3] it was -4.57%; in assay [4] it was 4.53%; in assay [5], -0.48%; in assay [6] it was -11.91%.

On to `CCCCCCCCCCCCCCCCCCOCC(O)CO` (centres undefined) [BATILOL], for which the Inhibition in assay [1] is 16.14%; in assay [2] it was -8.86%; in assay [3] it was 0.06%; in assay [4] it was 2.79%; in assay [5], -1.81%; in assay [6], 0.87%.

Regarding `CCCCCCCCCCCCCCCC(=O)O[C@@H]1[C@@H](C)[C@@]2(O)[C@@H](C=C(CO)C[C@]3(O)C(=O)C(C)=C[C@@H]23)[C@H]2[C@]1(OC(C)=O)[C@]2(C)CO`, the Inhibition in assay [1] is 18.67%; in assay [2], -9.19%; in assay [3], 2.92%; in assay [4], 11.05%; in assay [5] it was -4.72%; in assay [6], -11.83%.

As for `CC1(C)CCCC2(C)C3=C(CCC12)C(=O)OC3` (centres undefined), the Inhibition in assay [1] was 10.53%; in assay [2] it was -0.35%; in assay [3], 1.76%; in assay [4] it was 7.04%; in assay [5] it was 0.95%; in assay [6], -15.17%.

On to `COC(=O)[C@]1(C)CCC[C@]2(C)C3=CC(=O)[C@@]4(C(C)C)O[C@H]4[C@]3(O)CC[C@@H]12`, for which the Inhibition is 16.23% in assay [1]; -9.2% in assay [2]; 10.18% in assay [3]; -2.04% in assay [4]; 3.2% in assay [5]; -11.73% in assay [6].

Take `CC(=O)Oc1ccc2ccc(=O)oc2c1OC(C)=O`: the Inhibition in assay [1] is 18.68%; in assay [2], -10.5%; in assay [3] it was 2.34%; in assay [4], 9%; in assay [5], -1.13%; in assay [6] it was -4.56%.

As for `CCC1OC(=O)C(C)C(OC2CC(C)(O)C(O)C(C)O2)C(C)C(O)C(C)(O)CC(C)C(=O)C(C)C(O)C1C` (centres undefined), the Inhibition was -9.59% in assay [1]; -2.14% in assay [2]; 7.74% in assay [3]; 3.36% in assay [4]; 1.65% in assay [5]; -12.63% in assay [6].

Regarding `O=c1oc2c(O)c(O)cc3c(=O)oc4c(O)c(O)cc1c4c23` [ELLAGIC ACID], the Inhibition is -17.94% in assay [1]; -6.11% in assay [2]; 7.74% in assay [3]; 25.12% in assay [4]; 8.04% in assay [5]; -7.36% in assay [6].

For the compound `O=c1oc2cc(O)ccc2c2oc3cc(O)ccc3c12` [COUMESTROL], the Inhibition is 0.36% in assay [1]; -8.94% in assay [2]; 2.17% in assay [3]; -3.39% in assay [4]; 2.68% in assay [5]; 17.46% in assay [6].

On to `COc1ccc(C2CC(=O)c3c(O)cc(OC4OC(CO)C(O)C(O)C4OC4OC(C)C(O)C(O)C4O)cc3O2)cc1O` (centres undefined), for which the Inhibition is 15.96% in assay [1]; -4.03% in assay [2]; 5.81% in assay [3]; 1.79% in assay [4]; -1.53% in assay [5]; -13% in assay [6].

Take `C=C1C(=O)O[C@@H]2[C@H]3O[C@]3(C)CC/C=C(\C)CC[C@@H]12`: the Inhibition in assay [1] was -12.66%; in assay [2], 3.45%; in assay [3], 5.09%; in assay [4], 3.51%; in assay [6], -8.82%.

Regarding `COC(=O)NC1C(C)OC(OC2C/C=C(/C)C3C=CC4C(OC5CC(OC6CCC(OC7CC(O)C(OC8CCC(O)C(C)O8)C(C)O7)C(C)O6)C(OC(C)=O)C(C)O5)C(C)CC(C)C4C3(C)/C(O)=C3/C(=O)OC4(CC(C=O)=CC(O)C4/C=C\2C)C3=O)CC1(C)[N+](=O)[O-]` (centres undefined), the Inhibition in assay [1] was -21.61%; in assay [2], -13.61%; in assay [3], 6.38%; in assay [4], 4.04%; in assay [5], 4.81%; in assay [6] it was -14.96%.

Regarding `CC1(C)C(=O)N2c3ccccc3C3(CC(N4C(=O)c5ccccc5C4=O)C(=O)O3)C2N1C(=O)OCc1ccccc1` (centres undefined), the Inhibition was -7.98% in assay [1]; -16.59% in assay [2]; 1.59% in assay [3]; -2.04% in assay [4]; 1.22% in assay [5]; -12.3% in assay [6].

`CCC1NC(=O)C(NC(=O)c2ncccc2O)C(C)OC(=O)C(c2ccccc2)NC(=O)C2CC(=O)CCN2C(=O)C(Cc2ccccc2)N(C)C(=O)C2CCCN2C1=O` (centres undefined): the Inhibition in assay [1] is 3.19%; in assay [2], -3.49%; in assay [3], 1.18%; in assay [4], 4.35%; in assay [5] it was -3.25%; in assay [6] it was -7.49%.

Consider `CC(C)=CC(=O)OC1C2C(C)C(=O)OC2C(O)C(C)C2C=CC(=O)C21C` (centres undefined), for which the Inhibition in assay [1] was 8.65%; in assay [2] it was -2.16%; in assay [3], -1.23%; in assay [4] it was 13.7%; in assay [5], 0.18%; in assay [6], -5.72%.

Turning to `CC[C@]1(O)C[C@H]2CN(CCc3c([nH]c4ccccc34)[C@@](C(=O)OC)(c3cc4c(cc3OC)N(C=O)[C@H]3[C@@](O)(C(=O)OC)[C@H](OC(C)=O)[C@]5(CC)C=CCN6CC[C@]43[C@@H]65)C2)C1.O=S(=O)(O)O` [VINCRISTINE SULFATE], the Inhibition in assay [1] is -14.43%; in assay [2] it was -6.71%; in assay [3], 2.79%; in assay [4] it was 1.69%; in assay [5] it was -0.39%; in assay [6], -1.83%.

For `O=C1c2cc(O)c(O)cc2O[C@H](c2ccc(O)c(O)c2)[C@H]1O`, the Inhibition in assay [1] was 16.46%; in assay [2], -11.64%; in assay [3], 7.15%; in assay [4], 6.5%; in assay [5], -0.56%; in assay [6] it was -13.12%.

Regarding `COC(=O)C1C(O)CCC2CN3CCc4c([nH]c5ccccc45)C3CC21` (centres undefined), the Inhibition in assay [1] is 7.76%; in assay [2] it was -5.08%; in assay [3] it was 5.27%; in assay [4], 13.74%; in assay [5], 1.54%; in assay [6], -9.85%.
